The record followed here is PubChem BioAssay (NCI).

Values joined by “and” are separate entries in the source; they are usually repeats but may differ in a detail not shown here. Equal entries are not always repeated. The panel holds about 83,000 compounds, 20% with a hit somewhere; the sample as a whole holds those more often.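 Each cell line was grown in a 96-well plate and treated with one concentration of compound for 48 hours. Values below 10 were considered active.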 Values without a mark were called inactive. Active and inactive are the calls of the source.

This assay has as its system MDA-MB-468 breast. Briefly: NCI-60 one-dose screen, 48 h (100 = growth as untreated, 0 = no growth, -100 = all killed). As to conditions: 10 µM unless noted.

`CCc1cccc2c3c(sc12)C(c1ccc(F)cc1)C(C#N)=C(/N=C/c1ccc(Cl)cc1)O3` (stereo not drawn): the growth was 31%.

For the compound `COC1=CC(c2ccc[nH]2)=N/C1=C\c1[nH]c(C)c(C(=O)OCc2ccccc2)c1C`, the growth is -83.2% (active).

Consider `COc1ccc(Nc2nc(N)nc3c2CCN(Cc2ccc(OC)cc2OC)C3=O)cc1`, for which the growth is 95.6%.

Take `CCOC(=O)Nc1ccc(-c2nc(-c3cccc(OCCN4CCOCC4)c3)c(-c3ccnc(Br)c3)[nH]2)cc1`: the growth was 33.9%.

As for `C#CC#CC#CC#CC#CC#CC#CC#CCC1OCC(COC(=O)O[C@@H](C(=O)O[C@H]2C[C@@]3(O)[C@@H](OC(=O)c4ccccc4)[C@@H]4[C@]5(OC(C)=O)CO[C@@H]5C[C@H](O)[C@@]4(C)C(=O)[C@H](OC(C)=O)C(=C2C)C3(C)C)[C@@H](NC(=O)c2ccccc2)c2ccccc2)O1` (stereo partly drawn), the growth was -22.4% (active).

For `Nc1c(C(=O)Nc2cccc3ccccc23)sc2nc3c(cc12)C(=O)CCC3`, the growth is 50%.

For `Cn1c(-c2nonc2NC(=O)c2ccc(F)cc2)nc2ccccc21`, the growth is 99.5%.

Turning to `C=C(C)C(=O)O[C@H]1C[C@@]2(C)OC(=CC2=O)/C(CO)=C\[C@H]2OC(=O)C(=C)[C@H]12`, the growth was -34% (active).

Turning to `CC(C)(C)n1cc(-c2ccnc(NCCNS(=O)(=O)c3ccc(O)cc3)c2)c(-c2cccc(O)c2)n1`, the growth is 91.8%.

`C[n+]1ccc(CCc2c[nH]c3ccccc23)cc1`: the growth is 14.4%.

Regarding `CCOC(=O)c1nn(C2CCCCO2)c2ccc(NC(=O)CN3CCOCC3)cc12` (stereo not drawn), the growth is 107%.

As for `COc1cc(-c2cc(/C=C3\C(=O)Nc4ccccc43)[nH]n2)cc(OC)c1OC`, the growth is 82%.

Turning to `CC(=O)OC[Si](C)(C)c1ccccc1`, the growth was 95.3%.

In the case of `NS(=O)(=O)c1ccc(C(=O)NN2C(=O)c3ccccc3C2=O)cc1`, the growth is 122%.

Regarding `O=C(O)c1cc([N+](=O)[O-])ccc1Br`, the growth was 96.5%.

As to `CCCCCCCCCCCCCC(=O)Oc1ccc[nH]c1=O`, the growth is 89.4%.

For `COC(=O)[C@]1(C)CC[C@]2(C)CC[C@]3(C)C(=CC(=O)[C@@H]4[C@@]5(C)CCC(=O)NC(C)(C)[C@@H]5CC[C@]43C)[C@@H]2C1`, the growth is -49.5% [100 µM] (active).

For `N=C(N)N=Nc1ccc(O)cc1`, the growth was 88% [100 µM].

For the compound `Nc1nc(N)c2c(n1)NC1(C=C(O)c3ccccc31)C1=C(N2)c2ccccc2C1=O` (stereo not drawn), the growth is 127%.

As to `COC(=O)c1nc(-c2ccc(C)cc2)oc1N1CCOCC1`, the growth is 82.1%.

For the compound `N#CSc1c[nH]c2cccc(/C=C/C(=O)/C=C(/C=C/c3cccc4[nH]cc(SC#N)c34)OB(F)F)c12`, the growth was -32% (active).

`CC[C@H]1OC(=O)[C@H](C)[C@@H](O[C@H]2C[C@@](C)(OC)[C@@H](O)[C@H](C)O2)[C@H](C)[C@@H](O[C@@H]2O[C@H](C)C[C@H](N(C)C)[C@H]2O)[C@](C)(OC)C/C(C)=C2/O[C@@]1(C)C=C2C`: the growth is -73.7% (active).

For the compound `COc1ccc(-c2cc(-c3ccccc3)nc(SCCCC(=O)NO)n2)cc1`, the growth was -50.5% (active).

For `O=C(Nc1ccncc1)C(=O)c1cn(S(=O)(=O)c2ccc(Cl)cc2)c2ccccc12`, the growth is 19.7%.

Turning to `CCC(c1ccc(OC)cc1)C(CC)c1ccc(O)c(CN2CCN(C)CC2)c1` (stereo not drawn), the growth is 30%.

Turning to `Oc1ccccc1N=Cc1ccccc1`, the growth is 91%.

With `O=S(=O)(NCCNc1nccc(-c2c(-c3cccc(O)c3)nc3occn23)n1)c1ccc(C(F)(F)F)cc1`, the growth was 89%.

As to `CC1(C)CCCN1CCCN1c2ccccc2Sc2ccc(Cl)cc21`, the growth is 37.6%.

Take `CN1CCN(Cc2ccc(NC(=O)c3cncc(C#Cc4cnc5ccc(O[C@H]6CCOC6)nn45)c3)cc2C(F)(F)F)CC1`: the growth is -59.7% (active).

With `COc1ccc(Cn2cc3c(c2-c2cc(OC)c(OC)c(OC)c2)CCc2c(CN4CCOCC4)noc2-3)cc1`, the growth is 45.5%.

As to `Cc1ccc(NC(=O)CSc2nnc3n(Cc4ccccc4)c(=O)c4c(C)c(C(N)=O)sc4n23)cc1`, the growth was 107%.

In the case of `COc1cc2c(c(OC)c1OC)C(=O)CC(c1cccc(NC(=O)c3ccccc3Br)c1)O2` (stereo not drawn), the growth was 85.1%.

Take `COc1ccc2cc(-c3ccnc4c(N=Nc5ccc(Cl)cc5)c(N)nn34)ccc2c1`: the growth was 98.8%.

In the case of `CC(C)[N+](C)(CCOC(COc1ccccc1)COc1ccccc1)C(C)C`, the growth is 12.8%.

On to `COc1cc(Cn2c(-c3nonc3N)nc3ccccc32)ccc1C`, for which the growth is 40.9%.

As to `C[C@]12CC[C@H]3[C@@H](CCC4=CC(=O)CC[C@@]43C)[C@@H]1CC[C@@H]2c1csc(N)n1`, the growth was 28.4%.

For `Cc1nn(-c2nc3ccccc3[nH]2)c2c1C(c1ccc(O)cc1)CC(=O)N2` (stereo not drawn), the growth is 92.8%.

Turning to `CN1CCN(CCOc2ccc(-c3cnc4c(-c5cccc(F)c5F)cnn4c3)cc2)CC1`, the growth was 94.8%.

As to `CCN(CC)c1ccc(C(O)C2=CC(=O)c3ccccc3C2=O)cc1` (stereo not drawn), the growth was -53% (active).

`O=C(CSc1nnc(-c2cnccn2)n1-c1ccccc1)c1ccc(Cl)cc1`: the growth is 97.6%.

For `CCCCCC(=O)OCc1ccccc1`, the growth was 97.3%.

With `C/C(=N\NC(=O)CSc1nc2ccccc2c(=O)n1CCc1ccc(S(N)(=O)=O)cc1)c1ccccn1`, the growth was 25.3%.

Take `CN(C)CCCC1(c2ccc(F)cc2)OCc2cc(-c3cc4ccccc4s3)ccc21` (stereo not drawn): the growth was -8.95% (active).

With `c1cc(N2CCCC2)c2nc(-c3[nH]ncc3Nc3ncnc4[nH]ccc34)[nH]c2c1`, the growth was -76.2% (active).

Take `COc1ccc(Br)c(/C=C2\SC(=Nc3ccc(O)cc3)NC2=O)c1`: the growth is 85%.

For `Nc1ccc2c(c1)Cc1cc(NC(=O)C(F)(F)F)ccc1-2`, the growth is 75.7%.

In the case of `COc1cc2nc(Cl)nc(Nc3cccc(C(=O)/C=C/c4ccc(Cl)cc4)c3)c2cc1OC`, the growth was 63.8%.

On to `CC(=O)NC(Cc1ccccc1)C(=O)Oc1ccc2ccccc2c1` (stereo not drawn), for which the growth was 107% and 119%.

As for `COc1ccccc1NC(=O)c1ccc(/C=C/C(=O)c2nccn2C)cc1`, the growth was -40.7% (active).

Consider `COC(=O)CCSC1=C(C)C(=O)c2ccccc2C1=O`, for which the growth is -24.5% (active).

For `CC(O)c1cccc(/C(N)=N/C(N)=N/c2nc3ccccc3s2)c1` (stereo not drawn), the growth was 103%.

Take `O=C(/C=C/c1ccc(Cl)c(Cl)c1)Nc1ncc(Cc2ccc(Cl)c(Cl)c2)s1`: the growth is 68.5%.

Regarding `O=C1C=CC(=CC=C2C=CN(CCCCCCCCCCCO)C=C2)C=C1`, the growth was -37.4% (active).

Turning to `O=C1c2c(c3c4ccccc4[nH]c3c3ccc4ccccc4c23)C(=O)N1CCN1CCNCC1`, the growth is 76.5%.

With `CCC1=C[C@@H]2C[C@]3(C(=O)OC)c4[nH]c5ccccc5c4CC[N@+](CC(=O)Nc4cc5c(cc4OC)N(C)[C@H]4[C@@](O)(C(=O)OC)[C@H](OC(C)=O)[C@]6(CC)C=CCN7CC[C@]54[C@@H]76)(C2)[C@H]13`, the growth was 111%.

Turning to `COc1ccc2nc3cc(Cl)ccc3c(NC(=O)CSc3ccc(Cl)cc3)c2c1`, the growth was -81.7% (active).

With `Nc1c(C(=O)Nc2ccccc2Cl)sc2nc3c(cc12)C(=O)CCC3`, the growth was 24.9%.

For `CCCCNC(=O)Oc1ccc(/C(=C(\C)c2ccccc2)c2ccc(OCCN(CC)CC)cc2)cc1`, the growth is 70.3%.

Consider `COc1ccc(/C=C2\N=C(Nc3ccccc3)N(NC(=O)c3ccccn3)C2=O)cc1`, for which the growth was 97.2%.

On to `O=C(N/N=C/c1cccc2ccccc12)C1CC1`, for which the growth was 120% and 106%.

Regarding `CNC(=O)c1ccccc1CC1(O)c2ccccc2Oc2ccccc21`, the growth is 42.9%.

`COc1cc2c3c(n(CCCNC4CCC4)c(=O)c2cc1OC)-c1cc2c(cc1C3=O)OCO2`: the growth was 30.6%.

Take `Nc1c(C(=O)Nc2c(Cl)cccc2Cl)sc2nc3c(cc12)C(=O)CCC3`: the growth was -3.83% (active).

Consider `O=C1/C(=C/c2ccc(F)c(F)c2)CN(C(=O)C(Cl)Cl)C/C1=C\c1ccc(F)c(F)c1`, for which the growth was -58.2% (active).

For the compound `C=C1C(=O)O[C@H]2[C@H]1CC/C(CNC(=O)/C=C/c1ccc(Br)cc1)=C\CC[C@@]1(C)O[C@@H]21`, the growth is -58.5% (active).

Take `COc1ccc2c(-c3ccc(F)cc3)c(C#N)c(=NC(C)=O)oc2c1`: the growth was -8.32% (active).

Consider `COc1ccc(/C(=C\c2cc(OC)c(OC)c(OC)c2)C(=O)N2CCN(c3ccccc3)CC2)cc1O`, for which the growth was 96.8%.

As for `Oc1c(I)cc(I)cc1CNCCCN(Cc1ccccn1)Cc1ccccn1`, the growth was -55.7% (active).

Take `CCN1C(=O)N(CC)C2Nn3c(s/c(=C\c4ccccc4Br)c3=O)=NC21` (stereo not drawn): the growth is 12.3%.

For `O=S1(=O)N(Cc2ccccc2)[C@@H](Cc2ccccc2)[C@H](O)[C@H](O)[C@H](Cc2ccccc2)N1Cc1ccccc1`, the growth is -27.7% (active).

`CC(NC(=O)c1ccccc1)C(=O)Nc1ccccc1` (stereo not drawn): the growth was 109%.

As to `CC1=CC(=O)C2=C(C)CC(OC(=O)CCc3ccccc3)[C@@H]3[C@H](OC(=O)[C@@H]3C)[C@@H]12` (stereo partly drawn), the growth was 79.4%.

With `Cn1cc(-c2noc(-c3cn(C)c4ncccc34)n2)c2cc(Cl)ccc21`, the growth is 91.3%.

With `COc1ccc([N+](=O)[O-])c(C(=O)O)c1`, the growth is 96.4%.

With `CC1CCc2c(sc3nc(SCC(=O)N/N=C/c4ccc(Cl)cc4)n(-c4ccccc4)c(=O)c23)C1` (stereo not drawn), the growth was 85.6%.

With `COc1cc(-c2cc3cnccc3c3nc(N)c4ccncc4c23)cc(OC)c1OC`, the growth was 8.5% (active).

In the case of `CC(C)(C)n1cc(-c2ccnc(NCCNS(=O)(=O)c3cccc(F)c3)c2)c(-c2ccccc2)n1`, the growth was 62.8%.

Regarding `CC[C@]12C=CCN3CC[C@@]4(c5cc(NC(=O)CCC(=O)OCc6cn(Cc7ccc(F)cc7)nn6)c(OC)cc5N(C)[C@H]4[C@@](O)(C(=O)OC)[C@@H]1OC(C)=O)[C@@H]32`, the growth is 104%.
